Assay results: PubChem BioAssay AID1159580 (chemical genetic matrix, 2015)
Values joined by “and” are separate entries in the source; they are usually repeats but may differ in a detail not shown here. Equal values may be shown once. Hit rate of the full screen: of about 5,500 compounds, about 2,000 (36%) were called active. About 18% were inconclusive and are not listed. No stated cut-off is given here; in the data, active means normalized growth mostly below about 0.91 (no sharp cut-off); inconclusive means no clear call, values can overlap the other calls; inactive means mostly above about 0.92. The list shows a part of the results. Some structures have more than one record in an assay (separate samples or runs), and their calls can disagree.

Test: chemical genetic growth profiling, strain panel (AID 1159580);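 further: tested at 20 µM; growth read once vehicle control cultures reached saturation at 30 °C; 1 = growth at the plate median or of vehicle wells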
Conditions: S. cerevisiae deletion strains, growth OD
[1] = locus YAL040C, strain CLN3, stronger effect = lower value
[2] = locus YCL061C, strain MRC1 (second series), stronger effect = lower value
[3] = locus YDR363W, strain ESC2, stronger effect = lower value
[4] = locus YER002W, strain NOP16, stronger effect = lower value
[5] = locus YMR307W, strain GAS1, stronger effect = lower value
[6] = locus YNL175C, strain NOP13, stronger effect = lower value
[7] = locus YNL197C, strain WHI3, stronger effect = lower value
[8] = locus YNL224C, strain SQS1, stronger effect = lower value
[9] = locus YOR083W, strain WHI5 (second series), stronger effect = lower value
[10] = locus YAL013W, strain DEP1, stronger effect = lower value
[11] = locus YGR078C, strain PAC10, stronger effect = lower value
[12] = locus YJR075W, strain HOC1, stronger effect = lower value
[13] = locus YNL153C, strain GIM3, stronger effect = lower value
[14] = locus YNL322C, strain KRE1, stronger effect = lower value
[15] = locus YPL055C, strain LGE1, stronger effect = lower value

Compound | normalized growth [1] | normalized growth [2] | normalized growth [3] | normalized growth [4] | normalized growth [5] | normalized growth [6] | normalized growth [7] | normalized growth [8] | normalized growth [9] | normalized growth [10] | normalized growth [11] | normalized growth (locus YGR229C, strain SMI1, stronger effect = lower value) | normalized growth [12] | normalized growth (locus YMR263W, strain SAP30, stronger effect = lower value) | normalized growth [13] | normalized growth [14] | normalized growth [15] | normalized growth (locus YPL241C, strain CIN2, stronger effect = lower value)
C[C@@](Cc1ccc(O)c(O)c1)(NN)C(=O)O | 1.01 (inactive) | 1 (inactive) | 1.02 (inactive) | 1.06 (inactive) | 0.997 (inactive) | 1.04 (inactive) | 0.993 (inactive) | 1.02 (inactive) | 0.978 (inactive) | – | – | – | – | – | – | – | – | –
CC(N)(Cc1ccc(O)c(O)c1)C(=O)O (stereo not given) | 0.961 (inactive) and 1 (inactive) | 0.914 (active) and 0.963 (inactive) | 1.02 (inactive) and 1.01 (inactive) | 1.01 (inactive) | – | 1.01 (inactive) and 1 (inactive) | 1.01 (inactive) | 1.01 (inactive) | 1.01 (inactive) and 0.993 (inactive) | 0.956 (inactive) | 1.01 (inactive) and 0.992 (inactive) | 0.862 (inactive) | 0.984 (inactive) and 0.975 (inactive) | 1.01 (inactive) | 0.971 (inactive) | 1.02 (inactive) and 1.01 (inactive) | 0.943 (inactive) | –
COC(=O)C(C)(N)Cc1ccc(O)cc1 (stereo not given) | 0.987 (inactive) | 1.01 (inactive) | 0.966 (inactive) | 1.01 (inactive) | 0.974 (inactive) | 0.996 (inactive) | 0.99 (inactive) | 0.997 (inactive) | 1.01 (inactive) | 0.991 (inactive) | 0.976 (inactive) | – | – | – | 1.03 (inactive) | – | 0.988 (inactive) | 1.01 (inactive)
COCCCCC(=NOCCN)c1ccc(C(F)(F)F)cc1 | 0.994 (inactive) | 0.997 (inactive) | 0.975 (inactive) | 1 (inactive) | – | 1.01 (inactive) | 1 (inactive) | 1.02 (inactive) | 0.993 (inactive) | – | – | – | 0.992 (inactive) | – | 1.02 (inactive) | 0.988 (inactive) | – | –
